What all share (assay): NCI-60 one-dose screen, 48 h (100 = growth as untreated, 0 = no growth, -100 = all killed)
The test system of one test is NCI-H23 lung. Particulars: 10 µM unless noted.
The test system of the next test is NCI-H226 lung. Particulars: 10 µM unless noted.
A further test relates to NCI-H322M lung. The conditions noted are these: 10 µM unless noted.
The test system of a further test is HOP-62 NSCLC. The conditions noted are these: 10 µM unless noted.
The subject of another test is NCI-H460 lung. Particulars: 10 µM unless noted.
A further test relates to HOP-92 NSCLC. Particulars: 10 µM unless noted.
A further test concerns NCI-H522 lung. The conditions noted are these: 10 µM unless noted.
For a further test, the system named is A549/ATCC NSCLC. Particulars: 10 µM unless noted.
A further test relates to 786-0 renal. The conditions noted are these: 10 µM unless noted.
Another test deals with COLO 205 colon. The conditions noted are these: 10 µM unless noted.
A further test has as its system DU-145 prostate. Particulars: 10 µM unless noted.
A further test concerns K-562 leukemia. The conditions noted are these: 10 µM unless noted.
In a further test the test system is MALME-3M melanoma. The conditions noted are these: 10 µM unless noted.
The next test deals with MDA-MB-231 breast. Particulars: 10 µM unless noted.
The next test has as its system RXF 393 renal. The conditions noted are these: 10 µM unless noted.
The test system of the next test is SF-268 CNS. Particulars: 10 µM unless noted.
Another test concerns SF-295 CNS. Particulars: 10 µM unless noted.
Another test has as its system SF-539 CNS. The conditions noted are these: 10 µM unless noted.
For the next test, the system named is UACC-257 melanoma. Particulars: 10 µM.

Compounds without any hit were thinned out: in the full panel of roughly 83,000, 20% have a hit.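 Interpretation: 100, growth as untreated; towards 0, rising growth inhibition; 0, no net growth; 0 to -100, cell death. Compounds scoring below 10 were considered active.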 Values without a mark were called inactive. Calls of active or inactive are those of the source.

`Cc1ccc(-n2cc(/C=C/C(=O)c3ccc(S(C)(=O)=O)cc3)c(-c3ccc(S(C)(=O)=O)cc3)n2)cc1`: the growth in the test on NCI-H23 lung was 87.4%; in the test with NCI-H226 lung, 100%; with NCI-H322M lung, 94.6%; with HOP-62 NSCLC, 89.2%; with NCI-H460 lung, 100%; with HOP-92 NSCLC, 115%. In addition, the growth was 74.2% with NCI-H522 lung; 103% with A549/ATCC NSCLC; 103% in the test on 786-0 renal; 114% with COLO 205 colon; 104% in the test on DU-145 prostate; 27% in the test with K-562 leukemia. Besides, the growth is 50.3% in the test on MALME-3M melanoma; 86.5% with MDA-MB-231 breast; 97.9% in the test on RXF 393 renal; 104% in the test on SF-268 CNS; 97.2% in the test on SF-295 CNS; 88.8% with SF-539 CNS. In addition, in the test with UACC-257 melanoma, the growth was 100%.
In the case of `O=C(NNc1nc2cc(F)ccc2n2cncc12)c1cnccn1`, the growth is 37.4% with NCI-H23 lung; 44.6% in the test on NCI-H226 lung; 25.4% in the test on NCI-H322M lung; 36.1% with HOP-62 NSCLC; 4.66% (active) in the test with NCI-H460 lung; 63.7% in the test on HOP-92 NSCLC. In addition, the growth in the test with NCI-H522 lung is 24.3%; in the test on A549/ATCC NSCLC, 22.2%; in the test with 786-0 renal it was 10%; with COLO 205 colon it was 19.5%; in the test with DU-145 prostate, 26.6%; in the test with K-562 leukemia, 23.9%. Also, the growth in the test on MALME-3M melanoma is 29.5%; in the test with MDA-MB-231 breast, 34.1%; in the test with RXF 393 renal, 68.6%; with SF-268 CNS it was 28.3%; in the test on SF-295 CNS, 0.0659% (active); in the test with SF-539 CNS it was 30.1%. In the test on UACC-257 melanoma, the growth was 36.5%.
Consider `COc1ccc(C(=O)c2c(N)c(C#N)cn2-c2cccc(OC)c2)cc1`, for which the growth with NCI-H23 lung was 49.8%; in the test with NCI-H226 lung, 63.5%; in the test with NCI-H322M lung it was 62.6%; in the test on HOP-62 NSCLC it was 30.6%; with NCI-H460 lung, 27.8%; in the test on HOP-92 NSCLC, 21.7%. In addition, the growth was 3.14% (active) with NCI-H522 lung; 42.9% in the test with A549/ATCC NSCLC; 37.5% with 786-0 renal; 25.3% with COLO 205 colon; 50.6% with DU-145 prostate; 14.5% with K-562 leukemia. Also, the growth in the test with MALME-3M melanoma was 40.5%; with MDA-MB-231 breast it was 39.2%; in the test on RXF 393 renal it was 17.3%; in the test on SF-268 CNS it was 64.6%; in the test on SF-295 CNS, -25.5% (active); with SF-539 CNS, -5.54% (active). Moreover, in the test on UACC-257 melanoma, the growth was 47.5%.
With `COc1cc2cc(Oc3ccc(NC(=O)Nc4cc(C(F)(F)F)cc(C(F)(F)F)c4)cc3)c(C)nc2cc1OCCN(C)C`, the growth with NCI-H23 lung is 104%; in the test with NCI-H226 lung, 98.6%; in the test on NCI-H322M lung it was 109%; in the test with HOP-62 NSCLC, 101%; in the test on NCI-H460 lung it was 107%; with HOP-92 NSCLC, 127%. The growth is 102% with NCI-H522 lung; 104% in the test on A549/ATCC NSCLC; 106% with 786-0 renal; 115% with COLO 205 colon; 120% with DU-145 prostate; 106% in the test with K-562 leukemia. Further, the growth with MALME-3M melanoma is 106%; with MDA-MB-231 breast it was 104%; in the test with RXF 393 renal, 112%; in the test on SF-268 CNS, 106%; with SF-295 CNS it was 103%; in the test on SF-539 CNS, 100%. Moreover, the growth with UACC-257 melanoma is 103%.
Consider `CCCCCc1ccc(S(=O)(=O)N(C(C)=O)c2cccc(-c3csc(N(CCN4CCN(C)CC4)C(C)=O)n3)c2)cc1`, for which the growth was 48.9% in the test with NCI-H23 lung; 85.3% in the test on NCI-H226 lung; 61.1% in the test on NCI-H322M lung; 83.5% with HOP-62 NSCLC; -21.4% (active) in the test on NCI-H460 lung; 34% with HOP-92 NSCLC. Further, the growth was 69.8% in the test on NCI-H522 lung; 39.5% with A549/ATCC NSCLC; 6.89% (active) with 786-0 renal; -61% (active) with COLO 205 colon; 41.6% with DU-145 prostate; -26.2% (active) in the test with K-562 leukemia. The growth in the test on MALME-3M melanoma was -85.6% (active); with MDA-MB-231 breast, 4.58% (active); in the test with RXF 393 renal, -59.2% (active); with SF-268 CNS, 63.2%; with SF-295 CNS, -68.1% (active); with SF-539 CNS, -80.9% (active). In addition, in the test with UACC-257 melanoma, the growth was -52.6% (active).
As for `COc1ccc(S(=O)(=O)NCCCNc2nccc(-n3cnc4ccccc43)n2)cc1`, the growth with NCI-H23 lung was 91.9%; with NCI-H226 lung, 73.2%; in the test on NCI-H322M lung, 104%; with HOP-62 NSCLC, 94.9%; in the test on NCI-H460 lung it was 97.3%; in the test on HOP-92 NSCLC, 75.8%. In addition, the growth was 81.1% in the test with NCI-H522 lung; 106% in the test on A549/ATCC NSCLC; 95.9% in the test on 786-0 renal; 108% with COLO 205 colon; 100% in the test with DU-145 prostate; 78.8% with K-562 leukemia. In addition, the growth is 107% with MALME-3M melanoma; 84.1% in the test on MDA-MB-231 breast; 80.6% with RXF 393 renal; 91.6% in the test with SF-268 CNS; 90.5% in the test on SF-295 CNS; 83.9% with SF-539 CNS. In addition, the growth in the test on UACC-257 melanoma is 100%.
With `O=C(Nc1ccc(F)cc1)c1cc(-c2ccc(F)cc2F)ccc1O`, the growth with NCI-H23 lung is 1.86% (active); in the test on NCI-H226 lung, 5.87% (active); in the test on NCI-H322M lung it was 9.89% (active); in the test on HOP-62 NSCLC, 12%; with NCI-H460 lung it was 4.82% (active); in the test on HOP-92 NSCLC, -26.6% (active). The growth is -4.42% (active) in the test with NCI-H522 lung; 30.6% in the test with A549/ATCC NSCLC; 15.5% in the test with 786-0 renal; 96.4% in the test with COLO 205 colon; 16% in the test with DU-145 prostate; 15.4% with K-562 leukemia. Besides, the growth is -10.5% (active) in the test with MALME-3M melanoma; 17.6% with MDA-MB-231 breast; -21.1% (active) in the test on RXF 393 renal; 14.8% in the test with SF-268 CNS; 25% in the test on SF-295 CNS; 15.6% with SF-539 CNS. For the same compound, the growth in the test with UACC-257 melanoma was -20.7% (active).
As for `CN1C(=O)N(C)C2Nn3c(s/c(=C\c4ccccn4)c3=O)=NC21` (configuration not stated), the growth is 108% with NCI-H23 lung; 103% with NCI-H226 lung; 103% in the test on NCI-H322M lung; 100% in the test on HOP-62 NSCLC; 110% in the test on NCI-H460 lung; 107% in the test with HOP-92 NSCLC. The growth in the test on NCI-H522 lung was 92.3%; in the test on A549/ATCC NSCLC, 103%; in the test on 786-0 renal, 104%; in the test on COLO 205 colon it was 110%; in the test on DU-145 prostate, 111%; in the test with K-562 leukemia, 108%. Also, the growth with MALME-3M melanoma was 82.4%; in the test with MDA-MB-231 breast, 99.5%; in the test with RXF 393 renal it was 110%; with SF-268 CNS, 103%; in the test on SF-295 CNS, 104%; in the test on SF-539 CNS it was 101%. Further, the growth with UACC-257 melanoma is 96%.

The record behind these values is PubChem BioAssay (NCI).
